The values below come from PubChem BioAssay (NCI).

Some test systems named below: SK-MEL-2 melanoma; EKVX NSCLC; SN12C renal; UO-31 renal; CAKI-1 renal; A498 renal; CCRF-CEM leukemia; MOLT-4 leukemia; SR leukemia; RPMI-8226 leukemia; OVCAR-8 ovarian; OVCAR-5 ovarian; OVCAR-4 ovarian; SK-OV-3 ovarian; IGROV1 ovarian; OVCAR-3 ovarian; HS 578T breast; NCI/ADR-RES ovarian; TK-10 renal; ACHN renal.
Assay in all cases: NCI-60 one-dose screen, 48 h (100 = growth as untreated, 0 = no growth, -100 = all killed)
Holding throughout (settings): 10 µM unless noted

Compounds without any hit were thinned out: in the full panel of roughly 83,000, 20% have a hit.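 Assay: single dose, 48 h. Readout: percent growth (0 = no net growth; negative = cell death). Active: <10.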 A number with no mark means an inactive call. The source made the active and inactive calls.

Regarding `COc1cc([C@@H]2c3cc4c(cc3[C@H](OC3OC5COC(c6ccccc6)OC5C(O)C3O)[C@H]3COC(=O)[C@H]23)OCO4)cc(OC)c1OC` (stereo partly specified), the growth with SK-MEL-2 melanoma is 2.6% (active); with EKVX NSCLC, 74.7%; in the assay on SN12C renal, 41.8%; with UO-31 renal, 35.2%; in the assay on CAKI-1 renal, 31%; in the assay with A498 renal, 26.2%. Besides, the growth was 16.2% with CCRF-CEM leukemia; -7.44% (active) with MOLT-4 leukemia; -25.4% (active) with SR leukemia; -21.4% (active) in the assay with RPMI-8226 leukemia; 29.4% in the assay with OVCAR-8 ovarian; 38.1% in the assay with OVCAR-5 ovarian. For the same molecule, the growth with OVCAR-4 ovarian is 45.3%; in the assay with SK-OV-3 ovarian it was 83.1%; in the assay with IGROV1 ovarian, -45.7% (active); in the assay on OVCAR-3 ovarian, 61.8%; in the assay on HS 578T breast, -30% (active); in the assay on NCI/ADR-RES ovarian it was -38.9% (active).

In the case of `Cc1c(O)ccc(SC#N)c1C`, the growth with SK-MEL-2 melanoma was 103%; in the assay on EKVX NSCLC, 121%; with SN12C renal, 95.3%; in the assay with TK-10 renal, 107%; in the assay with ACHN renal, 103%; with CAKI-1 renal, 98.5%. Besides, the growth was 127% with A498 renal; 30.7% in the assay with CCRF-CEM leukemia; 97.5% with MOLT-4 leukemia; 105% with SR leukemia; 96.6% in the assay with RPMI-8226 leukemia; 102% in the assay with OVCAR-8 ovarian. In addition, the growth was 97.3% in the assay on OVCAR-5 ovarian; 107% in the assay with OVCAR-4 ovarian; 108% in the assay with SK-OV-3 ovarian; 110% in the assay on IGROV1 ovarian; 90.8% with OVCAR-3 ovarian; 124% in the assay with HS 578T breast.

On to `O=C(CBr)c1ccc(OC(=O)c2ccccc2)cc1`, for which the growth in the assay with SK-MEL-2 melanoma is 111%; in the assay with EKVX NSCLC, 118%; with SN12C renal it was 103%; in the assay with TK-10 renal it was 117%; in the assay with CAKI-1 renal, 100%; in the assay with A498 renal, 74.4%. The growth with CCRF-CEM leukemia is 67.6%; with MOLT-4 leukemia, 95.3%; in the assay on SR leukemia it was 88.6%; in the assay with RPMI-8226 leukemia, 89.9%; in the assay with OVCAR-8 ovarian, 104%; in the assay with OVCAR-5 ovarian it was 102%. For the same molecule, the growth with OVCAR-4 ovarian was 99%; in the assay with SK-OV-3 ovarian, 100%; in the assay with IGROV1 ovarian it was 116%; in the assay with OVCAR-3 ovarian, 105%; in the assay on HS 578T breast it was 108%; in the assay with NCI/ADR-RES ovarian it was 101%.

Take `O=C(Cc1nc2cc(Cl)c(Cl)cc2nc1CC(=O)c1ccccc1)c1ccccc1`: the growth is 90.2% in the assay with SK-MEL-2 melanoma; 51.4% in the assay on EKVX NSCLC; 75.4% with SN12C renal; 119% with TK-10 renal; 59.2% in the assay with ACHN renal; 68.6% in the assay with CAKI-1 renal. For the same molecule, the growth was 125% in the assay with A498 renal; 27.1% in the assay on CCRF-CEM leukemia; 28.9% with MOLT-4 leukemia; 25.7% in the assay with RPMI-8226 leukemia; 73.3% with OVCAR-8 ovarian; 77.5% in the assay on OVCAR-5 ovarian. For the same molecule, the growth in the assay on OVCAR-4 ovarian is 74.4%; with SK-OV-3 ovarian it was 77.4%; in the assay with IGROV1 ovarian it was 61%; in the assay with OVCAR-3 ovarian it was 81.5%; in the assay with HS 578T breast, 58.8%; in the assay with NCI/ADR-RES ovarian, 74.6%.

Consider `COc1cc(NC(=O)C2=C(C)NC(C)=C(C(=O)Nc3cc(OC)c(Cl)cc3OC)C2c2cccc([N+](=O)[O-])c2)c(OC)cc1Cl`, for which the growth with SK-MEL-2 melanoma is 10.2%; with EKVX NSCLC, 28.7%; in the assay with SN12C renal, 32.2%; with TK-10 renal, 70.6%; in the assay on ACHN renal it was 29.2%; in the assay with CAKI-1 renal, 21.4%. For the same molecule, the growth in the assay with A498 renal was 75.3%; in the assay with CCRF-CEM leukemia, 12.3%; with MOLT-4 leukemia, 10.3%; in the assay with RPMI-8226 leukemia it was 25.6%; in the assay with OVCAR-8 ovarian it was 38.3%; in the assay on OVCAR-5 ovarian it was 34.4%. The growth in the assay on OVCAR-4 ovarian was 39.4%; in the assay on SK-OV-3 ovarian, 52.1%; with IGROV1 ovarian, 11.4%; in the assay with OVCAR-3 ovarian, 32.3%; with HS 578T breast it was 8.61% (active); in the assay on NCI/ADR-RES ovarian, 22%.

`O=C1c2ccccc2Cc2cccc(Cl)c21`: the growth with SK-MEL-2 melanoma was 87.5%; in the assay with SN12C renal, 97.3%; with UO-31 renal, 82.9%; in the assay on TK-10 renal, 89.6%; in the assay on ACHN renal, 98.9%; in the assay on CAKI-1 renal, 99.1%. Besides, the growth in the assay on A498 renal was 64.3%; in the assay on CCRF-CEM leukemia, 98.8%; in the assay on MOLT-4 leukemia, 39.6%; in the assay on SR leukemia, 64.1%; with RPMI-8226 leukemia, 106%; in the assay with OVCAR-8 ovarian, 108%. The growth is 93.9% in the assay with OVCAR-5 ovarian; 108% in the assay with OVCAR-4 ovarian; 98% in the assay on SK-OV-3 ovarian; 88.7% with IGROV1 ovarian; 108% in the assay on OVCAR-3 ovarian; 112% with HS 578T breast.

`COC1=CC(=O)c2c(O)c3c(c(O)c2C1=O)CC(C)(O)OC3` (stereo unspecified): the growth in the assay on SK-MEL-2 melanoma was -6.4% (active); with EKVX NSCLC, 23.2%; in the assay with SN12C renal it was 34.7%; in the assay on TK-10 renal it was 66.1%; in the assay with ACHN renal, 27.6%; in the assay on CAKI-1 renal, 34.4%. Besides, the growth was 68.3% with A498 renal; 14.5% in the assay with MOLT-4 leukemia; 14.3% with SR leukemia; 34.7% in the assay with RPMI-8226 leukemia; 35.4% in the assay on OVCAR-5 ovarian; -12.8% (active) in the assay with OVCAR-4 ovarian. Also, the growth with SK-OV-3 ovarian is 86.9%; with OVCAR-3 ovarian it was -0.531% (active); with HS 578T breast it was 67.2%.

For `COC(=O)[C@]1(C)CCC[C@]2(C)c3ccc(C(C)C)cc3C(=O)[C@@H](Br)[C@@H]12`, the growth in the assay on SK-MEL-2 melanoma was 103%; with SN12C renal, 96.1%; with UO-31 renal, 69.5%; with TK-10 renal, 102%; in the assay on ACHN renal it was 92.6%; in the assay with CAKI-1 renal it was 89%. Besides, the growth was 109% with A498 renal; 70.9% in the assay on CCRF-CEM leukemia; 60.1% in the assay on MOLT-4 leukemia; 65.6% in the assay with SR leukemia; 81.1% in the assay on RPMI-8226 leukemia; 77.9% in the assay on OVCAR-8 ovarian. Moreover, the growth was 113% in the assay with OVCAR-5 ovarian; 82.3% in the assay on OVCAR-4 ovarian; 96.9% in the assay with SK-OV-3 ovarian; 111% in the assay with IGROV1 ovarian; 95.4% in the assay on OVCAR-3 ovarian; 98% in the assay on HS 578T breast. For the same molecule, the growth with NCI/ADR-RES ovarian was 96.7%.

With `CCCCCCCCCCCCCCCCCC[S+](C)CC` (stereo unspecified), the growth with SK-MEL-2 melanoma was 48.1%; in the assay on EKVX NSCLC, 91.7%; in the assay with SN12C renal, 25.7%; in the assay on TK-10 renal it was 9.52% (active); in the assay on ACHN renal, 16.2%; in the assay on CAKI-1 renal it was 66.5%. Besides, the growth in the assay with A498 renal was 63.2%; in the assay on CCRF-CEM leukemia, 14.6%; in the assay on MOLT-4 leukemia, -4.95% (active); with SR leukemia it was 32.7%; with RPMI-8226 leukemia, 30.4%; in the assay with OVCAR-8 ovarian, 13.9%. The growth in the assay on OVCAR-4 ovarian is 7.76% (active); with SK-OV-3 ovarian it was 49.5%; in the assay with IGROV1 ovarian, -34.2% (active); in the assay on OVCAR-3 ovarian it was 45.1%; in the assay on HS 578T breast, 35.9%; in the assay on NCI/ADR-RES ovarian, 84.7%.

On to `C1=C(c2ccccc2)c2ccccc2C1`, for which the growth was 94.4% with SK-MEL-2 melanoma; 90.5% with EKVX NSCLC; 68.8% in the assay on UO-31 renal; 119% in the assay on TK-10 renal; 76.4% with CAKI-1 renal; 68.5% with A498 renal. For the same molecule, the growth was 92.4% in the assay on MOLT-4 leukemia; 93.6% in the assay with SR leukemia; 114% with OVCAR-8 ovarian; 92% in the assay on OVCAR-5 ovarian; 105% with OVCAR-4 ovarian; 109% in the assay on SK-OV-3 ovarian. Besides, the growth is 101% in the assay on IGROV1 ovarian, 106% in the assay on OVCAR-3 ovarian, 95.2% in the assay with HS 578T breast and 101% in the assay with NCI/ADR-RES ovarian.
